This is a sample that favours compounds with a hit; in the whole collection about 21% have one here.
NS1 function inh: inhibitors of influenza NS1 protein function; Potency, µM (titrated, usually from 46.1 µM); hit rate 0.4% among 270,000; AID 2326; calls by dose curve; also: actives are rising curves; nearly all actives have a fitted effect of over 50% in size
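OD600 was taken as the measure of yeast growth restored by compound in an NS1-expressing S. cerevisiae strain. Cells had been washed out of glucose medium and diluted 1:100 into galactose -URA medium, pH 6.0.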
Pf growth 48h: P. falciparum growth inhibition at 48 hours (one generation); P. falciparum luciferase growth in erythrocytes, 48 h; Potency, µM (titrated, usually from 28.7 µM), actives largely listed as inhibitors; hit rate 5.9% among 310,000; AID 504832
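A one-generation exposure of luciferase-tagged malaria parasites in RPMI 1640/Albumax erythrocyte culture, 37 C and 5% CO2. Inhibition is inferred from decreased luminescence after adding detection reagent.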
Shiga toxin inh: blocks Shiga toxin action in Vero cells; Vero cells, Shiga toxin protein synthesis inhibition reporter; inhibition, % at 38.7 µM; hit rate 9.2% among 290,000; AID 2315; in the data active = inhibition mostly above about 28%, no sharp cut-off; inactive = mostly below about 43%
SARS PLpro yeast: inhibitors of SARS-CoV papain-like protease in yeast; S. cerevisiae expressing SARS-CoV PLpro, growth rescue; Potency, µM (highest dose often 32.9 µM), usual class: activators; hit rate 0.19% among 330,000; calls by dose curve; also: nearly all actives have a fitted effect of over 55% in size
Pf growth 96h: P. falciparum growth inhibition at 96 hours | P. falciparum luciferase reporter growth, 96 h | Potency, µM (series often up to 28.7 µM), most hits filed as inhibitors | hit rate 6.9% among 320,000 | AID 504834
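Cell-based qHTS: luciferase-tagged P. falciparum in erythrocytes (2% hematocrit, 0.05% parasitemia final) incubated with compounds for 96 hours, 37 C, 5% CO2; luciferase detection reagent then added and luminescence measured.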
CHX counter: affects cycloheximide protein synthesis inhibition readout, counter-screen. cell reporter, cycloheximide protein synthesis inhibition counterscreen. max response, %. hit rate 12% among 300,000. AID 2314; in the data active = max response mostly above about 13%, no sharp cut-off; inactive = mostly below about 14%; also: read at 38.3 µM for the half of the compounds with a filed dose
A number is an active result; – = inactive; ? = inconclusive; · = no result shown; [ ] = dose if it differs, or a comment. Unless noted, calls follow the shape of the dose curve; as a rule, active = well fitted inhibition curve with a large enough effect; inconclusive = small, poorly fitted or top-dose-only effect, or another doubt; inactive = no such curve, though single readings can be large or run the other way.

SMILES	NS1 function inh	Pf growth 48h	Shiga toxin inh	SARS PLpro yeast	Pf growth 96h	CHX counter
CCn1cnc2cc(NCc3cccs3)ccc21	–	–	188.2	–	–	30.5
C/C(=N\NC(=O)c1ccc(CSc2nncn2C)cc1)c1ccc(Cl)cc1	–	–	–	–	?	–
CCCCCC(=O)N/N=C/c1ccccc1[N+](=O)[O-]	·	–	–	–	–	19.3
CC(C)=CC(=O)Nc1nnc(C)s1	–	–	25	–	–	16
Cc1ccc(-c2nn(-c3ccc(F)cc3)cc2C(=O)NCCCN2CCCC2=O)cc1	·	?	·	–	?	·
CSc1nc2sc3c(c2c(=O)n1C)CCC3	–	–	–	–	–	–
Cc1ccc(OCC(=O)O/N=C(\N)c2ccccn2)cc1	–	–	80	–	–	50
O=C(CSc1n[nH]c(=O)[nH]c1=O)Nc1cccc(S(=O)(=O)N2CCOCC2)c1	·	–	–	–	–	–
[N-]=[N+]=NC[C@H](Cc1ccccc1)N1CC[C@@H](NC(=O)OCc2ccccc2)CCC1=O	–	–	–	–	?	–
Clc1nc2nc3n(c2nc1Cl)CCC3	–	–	–	–	–	–
N#CCn1cc(/C=N/NC(=O)c2cc3c(ccc4ccccc43)o2)c2ccccc21	–	9.3µM	–	–	12µM	–
CCN(CC)S(=O)(=O)c1cccc(NC(=S)NC(=O)/C=C/c2ccc(S(=O)(=O)N3CCOCC3)cc2)c1	–	?	–	–	4.7µM	–
O=[N+]([O-])c1ccc(CSc2ccc(S(=O)(=O)N3CCCCCC3)cn2)cc1	·	?	·	–	?	·
O=C(Nc1ccc2c(c1)OCCO2)C1CCC1	–	–	–	–	·	–
COc1ccc(C(=O)OC(C)CN2CCN(C)CC2)cc1OC (stereo not drawn)	–	–	–	–	–	–
O=C(N/N=C\C=C\c1ccc(Br)cc1)c1ccc2c(c1)OCO2	–	–	23	–	–	9.9
O=C(CC1C(=O)NCCN1Cc1cccc(F)c1)NCCCCCN1CCOCC1 (stereo not drawn)	–	–	–	–	–	–
COC(=O)CCCNC(=O)c1ccc2nc(Cc3ccc(OC)cc3)oc2c1	–	–	–	–	–	14
Cc1ccc(SCCC(=O)NC(C)(C)C)cc1	–	–	73.2	–	–	44.3
N/C(=N\OC(=O)COc1ccc([N+](=O)[O-])cc1)c1cccnc1	·	–	–	–	–	–
CCN1CCN(C(=O)Cn2nc(C)c3sc4ccccc4c3c2=O)CC1	–	–	–	–	–	–
COc1ccc(S(=O)(=O)NNC(=O)c2cc3cc4ccccc4nc3s2)cc1	–	?	–	–	–	–
COc1cccc(CSc2nnc(-c3ccc(F)cc3)o2)c1	–	–	–	–	?	18
CC(C)C(=O)N1CCC2(CC1)Oc1ccc(Cl)cc1C(=O)C21CC(c2ccc(Cl)cc2)=NO1 (stereo not drawn)	–	?	–	–	?	–
CC1CCN(S(=O)(=O)c2ccc3c(c2)N(CC(=O)NCCCN2CCCC(C)C2)C(=O)CS3)CC1 (stereo not drawn)	–	?	–	–	–	–
SMILES	NS1 function inh	Pf growth 48h	Shiga toxin inh	SARS PLpro yeast	Pf growth 96h	CHX counter
Cc1cccc(NC(=O)N2CCN(Cc3ccc(Cl)cc3)CC2)c1	·	–	–	–	?	–
N/C(=N\OC(=O)COc1ccc(Cl)cc1Cl)c1cccnc1	–	–	78	–	–	54
COc1ccc(CC(=O)Nc2cccc(-c3nnc(-c4ccccc4)o3)c2)cc1OC	–	?	96	–	·	49
NS(=O)(=O)c1ccc(NC(=O)NC2CCCCC2)cc1	–	–	–	–	·	–
CCC(C(=O)NC(C)(C)C)N(Cc1cccs1)C(=O)CNS(=O)(=O)c1ccccc1 (stereo not drawn)	–	2.3µM	–	–	–	–
COC(=O)Cc1[nH]n(-c2nc3ccccc3s2)c(=O)c1C(C)=O	–	–	–	–	·	17
CC(C)(C)CC(=O)O/N=C(\N)c1ccccn1	–	–	–	–	13µM	40
O=C(CSCc1ccc(Cl)cc1)Nc1ccc2c(c1)OCO2	–	–	–	–	12µM	–
O=C(/C=C/c1ccc(S(=O)(=O)N2CCOCC2)cc1)NC(=S)Nc1ccc(Cl)cc1Cl	–	?	–	–	–	–
O=C(O)Cn1c(=O)c2c3c(sc2n(Cc2ccc(Cl)cc2Cl)c1=O)CCCC3	–	–	–	–	–	–
O=C(NCCCn1ccnc1)/C(=C\c1ccc(Br)cc1)NC(=O)c1ccccc1	–	–	–	?	?	–
Cc1c(CC(=O)O)c(=O)oc2c(C)c(OCc3c(F)cccc3Cl)ccc12	–	–	–	–	–	–
Cc1ccc(C(=O)OC(C)CN2CCN(C)CC2)cc1 (stereo not drawn)	–	–	48	–	–	17
COC(=O)c1cc(NC(=O)c2cc(-c3ccc(Cl)cc3)oc2C(F)(F)F)ccc1N1CCOCC1	?	12µM	–	–	?	–
Cc1ccc2c(c1)CCCN2CC(=O)Nc1cccc(S(=O)(=O)N2CCCC2)c1	·	?	·	–	?	·
O=C(c1ccc2ccccc2n1)N1CCN(c2ccccc2O)CC1	–	?	88.4	–	13.1µM	52.3
O=C(Cc1ccc(Br)cc1)NCc1ccccc1	–	–	–	–	?	19
CC(C)[C@H](NS(=O)(=O)c1ccccc1)C(=O)Nc1ccccc1N1CCOCC1	·	·	·	–	·	·
CC(C)c1ccc2[nH]c(O)c(N=NC(=O)c3ccc(CSc4nncn4C)cc3)c2c1	–	–	–	–	5.2µM	–
C=CCNC(=O)c1ccc(-c2nc(-c3ccc(Cl)c(Cl)c3)cs2)cc1	–	?	–	–	?	–
COc1ccccc1Nc1nc(N)nc(CSc2ncccn2)n1	–	–	96	–	?	28
Cc1ccc(C(=O)NNc2cc(N3CCCC3)nc(N3CCCC3)n2)cc1	–	4.65µM	–	–	–	–
CCC(=O)Nc1ccc(Cl)c(NC(=S)NC(=O)c2ccco2)c1	–	–	–	–	?	–
CCCCCC[N+](C)(C)CC/C=C1/c2ccccc2Sc2ccc(Cl)cc21	–	?	–	–	2.1µM	–
CSc1nc2sc3c(c2c(=O)n1C)CCC(C)C3 (stereo not drawn)	–	–	–	–	–	22
SMILES	NS1 function inh	Pf growth 48h	Shiga toxin inh	SARS PLpro yeast	Pf growth 96h	CHX counter
Cc1ccc(S(=O)(=O)N(C)CC(=O)O/N=C(\N)c2ccccn2)cc1	–	–	–	–	?	–
Cn1ncc(Cl)c1C(=O)N1CCN(c2ccc(F)cc2)CC1	–	–	–	–	–	–
Cc1ccc(Cl)cc1NS(=O)(=O)N1CCOCC1	–	–	–	–	–	–
O=C(O)C1C2CCC(C2)C1C(=O)N1CCCC1 (stereo not drawn)	–	–	–	–	–	–
CCOc1ccccc1NC(=O)C(NCC1(N2CCCCC2)CCCCC1)c1ccccc1 (stereo not drawn)	–	?	–	–	3.7µM	–
Cn1c(=O)oc2cc(S(=O)(=O)CCC(=O)N3CCN(c4ccccc4)CC3)ccc21	–	?	–	–	9.3µM	–
Cc1coc2cc3oc(=O)c(CCC(=O)NCCCn4ccnc4)c(C)c3cc12	–	–	–	–	10µM	–
